Measured values from PubChem BioAssay AID1159580 (chemical genetic matrix, 2015).
Hit rate of the full screen: of about 5,500 compounds, about 2,000 (36%) were called active. Inconclusive results (about 18%) are left out. The list shows a part of the results. Values without a mark were called inactive. No stated cut-off is given here; in the data, active means normalized growth mostly below about 0.91 (no sharp cut-off); inconclusive means no clear call, values can overlap the other calls; inactive means mostly above about 0.92.

Test: chemical genetic growth profiling, strain panel (AID 1159580);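 further: tested at 20 µM; growth read once vehicle control cultures reached saturation at 30 °C; 1 = growth at the plate median or of vehicle wells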
Details: growth OD

In the case of `CC(C(=O)O)c1ccc(-c2ccccc2)c(F)c1` (configuration not stated), the normalized growth (S. cerevisiae deletion strains, locus YJR043C, strain POL32, stronger effect = lower value) is reported as 0.979, the normalized growth (S. cerevisiae deletion strains, locus YJR066W, strain TOR1, stronger effect = lower value) is reported as 0.762 (active) and the normalized growth (S. cerevisiae deletion strains, locus YJR075W, strain HOC1, stronger effect = lower value) is reported as 0.978. For the same compound, the normalized growth (S. cerevisiae deletion strains, locus YKL009W, strain mrt4, stronger effect = lower value) was 0.899, the normalized growth (S. cerevisiae deletion strains, locus YKL068W, stronger effect = lower value) was 0.912 (active) and the normalized growth (S. cerevisiae deletion strains, locus YKL085W, strain MDH1 (second series), stronger effect = lower value) was 0.919 (active). For the same compound, the normalized growth (S. cerevisiae deletion strains, locus YKL085W, strain MDH1, stronger effect = lower value) was 0.919 (active), the normalized growth (S. cerevisiae deletion strains, locus YKL160W, strain elf1, stronger effect = lower value) was 1.03 and the normalized growth (S. cerevisiae deletion strains, locus YKR001C, strain vps1, stronger effect = lower value) was 0.827 (active). The normalized growth (S. cerevisiae deletion strains, locus YKR026C, strain gcn3, stronger effect = lower value) was 0.977, the normalized growth (S. cerevisiae deletion strains, locus YKR091W, strain srl3, stronger effect = lower value) was 0.988 and the normalized growth (S. cerevisiae deletion strains, locus YLL001W, strain dnm1, stronger effect = lower value) was 1.02. For the same compound, the normalized growth (S. cerevisiae deletion strains, locus YLL026W, stronger effect = lower value) was 0.987, the normalized growth (S. cerevisiae deletion strains, locus YLL041C, strain sdh2, stronger effect = lower value) was 0.97 and the normalized growth (S. cerevisiae deletion strains, locus YLR027C, strain aat2, stronger effect = lower value) was 0.976. The normalized growth (S. cerevisiae deletion strains, locus YLR039C, strain RIC1, stronger effect = lower value) was 0.79, the normalized growth (S. cerevisiae deletion strains, locus YLR058C, strain SHM2, stronger effect = lower value) was 0.99 and the normalized growth (S. cerevisiae deletion strains, locus YLR102C, strain apc9, stronger effect = lower value) was 0.954. For the same compound, the normalized growth (S. cerevisiae deletion strains, locus YLR113W, strain HOG1, stronger effect = lower value) was 0.62 (active), the normalized growth (S. cerevisiae deletion strains, locus YLR221C, strain rsa3, stronger effect = lower value) was 1 and the normalized growth (S. cerevisiae deletion strains, locus YLR258W, strain gsy2, stronger effect = lower value) was 0.983. The normalized growth (S. cerevisiae deletion strains, locus YLR262C, strain YPT6 (second series), stronger effect = lower value) was 0.846 (active), the normalized growth (S. cerevisiae deletion strains, locus YLR262C, strain YPT6, stronger effect = lower value) was 0.773 and the normalized growth (S. cerevisiae deletion strains, locus YLR268W, strain sec22, stronger effect = lower value) was 0.955. For the same compound, the normalized growth (S. cerevisiae deletion strains, locus YLR320W, strain mms22, stronger effect = lower value) was 1.05, the normalized growth (S. cerevisiae deletion strains, locus YLR330W, strain CHS5, stronger effect = lower value) was 0.969 and the normalized growth (S. cerevisiae deletion strains, locus YLR342W, strain FKS1 (second series), stronger effect = lower value) was 0.936. It also gave a normalized growth (S. cerevisiae deletion strains, locus YLR342W, strain FKS1, stronger effect = lower value) of 0.984, a normalized growth (S. cerevisiae deletion strains, locus YLR357W, strain rsc2, stronger effect = lower value) of 1.01 and a normalized growth (S. cerevisiae deletion strains, locus YLR370C, strain arc18, stronger effect = lower value) of 0.989. For the same compound, the normalized growth (S. cerevisiae deletion strains, locus YLR371W, strain rom2, stronger effect = lower value) was 0.996, the normalized growth (S. cerevisiae deletion strains, locus YLR384C, strain iki3, stronger effect = lower value) was 1.01 and the normalized growth (S. cerevisiae deletion strains, locus YLR418C, strain cdc73, stronger effect = lower value) was 1.01. For the same compound, the normalized growth (S. cerevisiae deletion strains, locus YML016C, strain PPZ1, stronger effect = lower value) was 0.981, the normalized growth (S. cerevisiae deletion strains, locus YML032C, strain rad52, stronger effect = lower value) was 0.951 and the normalized growth (S. cerevisiae deletion strains, locus YML120C, strain ndi1, stronger effect = lower value) was 0.996. For the same compound, the normalized growth (S. cerevisiae deletion strains, locus YML124C, strain tub3, stronger effect = lower value) was 0.96, the normalized growth (S. cerevisiae deletion strains, locus YMR058W, strain fet3, stronger effect = lower value) was 0.994 and the normalized growth (S. cerevisiae deletion strains, locus YMR078C, strain ctf18, stronger effect = lower value) was 0.94. The normalized growth (S. cerevisiae deletion strains, locus YMR125W, strain sto1, stronger effect = lower value) was 1, the normalized growth (S. cerevisiae deletion strains, locus YMR129W, stronger effect = lower value) was 0.968 and the normalized growth (S. cerevisiae deletion strains, locus YMR205C, strain PFK2, stronger effect = lower value) was 1.03. It also gave a normalized growth (S. cerevisiae deletion strains, locus YMR223W, strain ubp8, stronger effect = lower value) of 1.02, a normalized growth (S. cerevisiae deletion strains, locus YMR231W, strain pep5, stronger effect = lower value) of 0.969 and a normalized growth (S. cerevisiae deletion strains, locus YMR307W, strain GAS1, stronger effect = lower value) of 0.938. The normalized growth (S. cerevisiae deletion strains, locus YNL067W, strain RPL9B, stronger effect = lower value) was 0.974, the normalized growth (S. cerevisiae deletion strains, locus YNL071W, strain lat1, stronger effect = lower value) was 0.985 and the normalized growth (S. cerevisiae deletion strains, locus YNL183C, strain NPR1, stronger effect = lower value) was 0.783 (active). The normalized growth (S. cerevisiae deletion strains, locus YNL209W, strain ssb2, stronger effect = lower value) was 1.01, the normalized growth (S. cerevisiae deletion strains, locus YNL233W, strain BNI4, stronger effect = lower value) was 0.991 and the normalized growth (S. cerevisiae deletion strains, locus YNL248C, strain rpa49, stronger effect = lower value) was 0.817 (active). For the same compound, the normalized growth (S. cerevisiae deletion strains, locus YNL250W, strain rad50, stronger effect = lower value) was 0.908, the normalized growth (S. cerevisiae deletion strains, locus YNL271C, strain bni1, stronger effect = lower value) was 0.888 (active) and the normalized growth (S. cerevisiae deletion strains, locus YNL298W, strain CLA4, stronger effect = lower value) was 0.792 (active). The normalized growth (S. cerevisiae deletion strains, locus YNL307C, strain MCK1, stronger effect = lower value) was 0.947, the normalized growth (S. cerevisiae deletion strains, locus YNL322C, strain KRE1 (second series), stronger effect = lower value) was 0.964 and the normalized growth (S. cerevisiae deletion strains, locus YNL322C, strain KRE1, stronger effect = lower value) was 0.975. The normalized growth (S. cerevisiae deletion strains, locus YNR049C, strain mso1, stronger effect = lower value) was 0.981, the normalized growth (S. cerevisiae deletion strains, locus YNR052C, strain pop2, stronger effect = lower value) was 0.952 and the normalized growth (S. cerevisiae deletion strains, locus YOL012C, strain htz1) was 1.06. It also gave a normalized growth (S. cerevisiae deletion strains, locus YOL147C, strain pex11, stronger effect = lower value) of 0.969, a normalized growth (S. cerevisiae deletion strains, locus YOR001W, strain rrp6, stronger effect = lower value) of 0.95 and a normalized growth (S. cerevisiae deletion strains, locus YOR061W, strain CKA2, stronger effect = lower value) of 0.973. It also gave a normalized growth (S. cerevisiae deletion strains, locus YOR069W, strain VPS5, stronger effect = lower value) of 0.994, a normalized growth (S. cerevisiae deletion strains, locus YOR070C, strain gyp1, stronger effect = lower value) of 1 and a normalized growth (S. cerevisiae deletion strains, locus YOR080W, strain dia2, stronger effect = lower value) of 1.01. It also gave a normalized growth (S. cerevisiae deletion strains, locus YOR083W, strain WHI5, stronger effect = lower value) of 1.03, a normalized growth (S. cerevisiae deletion strains, locus YOR106W, strain vam3, stronger effect = lower value) of 0.994 and a normalized growth (S. cerevisiae deletion strains, locus YOR136W, strain idh2, stronger effect = lower value) of 0.989. The normalized growth (S. cerevisiae deletion strains, locus YOR144C, strain elg1, stronger effect = lower value) was 0.965, the normalized growth (S. cerevisiae deletion strains, locus YOR184W, strain ser1, stronger effect = lower value) was 0.972 and the normalized growth (S. cerevisiae deletion strains, locus YOR231W, strain MKK1, stronger effect = lower value) was 0.732 (active). The normalized growth (S. cerevisiae deletion strains, locus YOR265W, strain rbl2, stronger effect = lower value) was 1, the normalized growth (S. cerevisiae deletion strains, locus YOR270C, strain vph1, stronger effect = lower value) was 1.05 and the normalized growth (S. cerevisiae deletion strains, locus YOR290C, strain snf2, stronger effect = lower value) was 0.97. It also gave a normalized growth (S. cerevisiae deletion strains, locus YOR316C, strain cot1, stronger effect = lower value) of 0.965, a normalized growth (S. cerevisiae deletion strains, locus YPL051W, strain arl3, stronger effect = lower value) of 0.981 and a normalized growth (S. cerevisiae deletion strains, locus YPL078C, strain atp4, stronger effect = lower value) of 1. For the same compound, the normalized growth (S. cerevisiae deletion strains, locus YPL106C, strain sse1, stronger effect = lower value) was 1.05, the normalized growth (S. cerevisiae deletion strains, locus YPL240C, strain hsp82, stronger effect = lower value) was 0.985 and the normalized growth (S. cerevisiae deletion strains, locus YPL256C, strain CLN2, stronger effect = lower value) was 0.736 (active). The normalized growth (S. cerevisiae deletion strains, locus YPR119W, strain clb2, stronger effect = lower value) was 0.95, the normalized growth (S. cerevisiae deletion strains, locus YPR141C, strain kar3, stronger effect = lower value) was 0.913 (active) and the normalized growth (S. cerevisiae deletion strains, locus YPR163C, strain tif3, stronger effect = lower value) was 0.957. It also gave a normalized growth (S. cerevisiae deletion strains, locus YPR167C, strain met16, stronger effect = lower value) of 0.962, a normalized growth (S. cerevisiae deletion strains, strain wtn01, stronger effect = lower value) of 0.971 and a normalized growth (S. cerevisiae strains, strain wild type, stronger effect = lower value) of 0.968.
